Assay results: PubChem BioAssay (NCI)
This is part of a sample that, as a whole, favours compounds with a hit. Of some 83,000 tested, about 20% had one in any assay.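 The endpoint reported here, percent growth, reads 100 for growth as untreated, 0 for no net growth and -100 for all cells dead.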 Calls of active or inactive are those of the source. Rule for the calls: active = growth percent below 10; inactive = the rest.

test system: HL-60(TB) leukemia; assay: NCI-60 one-dose screen, 48 h (100 = growth as untreated, 0 = no growth, -100 = all killed); conditions: 10 µM unless noted

Compound | growth
COc1cc2c3cc1Oc1c(OC)c(OC)cc4c1C(Cc1ccc(O)c(c1)Oc1ccc(cc1)CC3N(C)CC2)N(C)CC4 (stereo not drawn) | -32.4% (active)
CCCCn1c(=O)c(-c2cc(-c3ccc(Cl)cc3)nc(-c3ccc(Cl)cc3)c2)cc2ccc(Cl)cc21 | 100% (inactive)
CCOC(=O)C1=CCC(n2cc(F)c(=O)[nH]c2=O)O1 (stereo not drawn) | 83.6% (inactive)
